Several values for one entry are separate records, joined by “and”; a condition that tells them apart may be missing. Equal values may be shown once. The panel holds about 79,000 compounds, 15% with a hit somewhere; the sample as a whole holds those more often. Activity calls are given as the source filed them. No stated cut-off is given here; in the data, active means growth inhibition above about 70%; inactive means the rest.
Experiments:
[1] = NCI Yeast Anticancer Drug Screen. Data for the rad50 strain (AID 155);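 further: 0% = growth of vehicle-only cultures of the same strain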; details: S. cerevisiae rad50 strain growth inhibition, stronger effect = higher value
Summary of the method: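 Cells are treated with compound, grown, and their growth is then scored against vehicle-only cultures of the same repair-deficient yeast strain.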

[2] = NCI Yeast Anticancer Drug Screen. Data for the mec2-1 strain (AID 157); details: S. cerevisiae mec2-1 strain, stronger effect = higher value
Summary of the method: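 Readout is yeast growth inhibition, normalised to vehicle-treated controls, in the mec2-1 strain exposed to compound.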

[3] = NCI Yeast Anticancer Drug Screen. Data for the sgs1 mgt1 strain (AID 161);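 further: 0% = growth of cultures given vehicle only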; details: S. cerevisiae sgs1 mgt1 strain, stronger effect = higher value
Summary of the method: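 Growth of a repair-deficient yeast mutant was monitored after compound treatment and expressed as inhibition relative to vehicle-treated cultures.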

[4] = NCI Yeast Anticancer Drug Screen. Data for the cln2 rad14 strain (AID 165);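 further: 0% = growth equal to vehicle treated cultures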; details: S. cerevisiae cln2 rad14 strain, stronger effect = higher value
Summary of the method: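 Relative to vehicle controls, growth inhibition of compound-treated cln2 rad14 yeast was recorded.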

[5] = NCI Yeast Anticancer Drug Screen. Data for the bub3 strain (AID 167); details: S. cerevisiae bub3 mutant strain, stronger effect = higher value
Summary of the method: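 Part of a panel of yeast mutants defective in DNA damage repair or cell cycle regulation. Each strain is grown with compound, and inhibition is calculated relative to solvent-treated cultures.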

[6] = NCI Yeast Anticancer Drug Screen. Data for the mlh1 rad18 strain (AID 175); details: S. cerevisiae mlh1 rad18 strain growth inhibition, stronger effect = higher value
Summary of the method: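 Test agents were incubated with a yeast strain of defined genotype (DNA damage repair defect). Inhibition of growth was derived by comparison with vehicle-exposed cultures.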

[7] = at 5.0 µM (retest, dose inferred, filed as 0.5)
[8] = at 50.0 µM (retest, dose inferred, filed as 5.0)

Measured: growth inhibition

CC(=O)Nc1cccc2cc(O)ccc12
inactive: [1]; at 50.0 µM 16.8% and 18.5% and 17% | [2]; at 50.0 µM -5.9% and 4.7% and -9.55% | [3]; at 50.0 µM -2.2% and -3.8% and 10.3% | [4]; at 50.0 µM -11.6% and -20.1% and 11.6% | [5]; at 50.0 µM -11.8% and -11.7% and -4.3% | [6]; at 50.0 µM 23.2% and 18.1% and 22.8%

CCCCCCCCCCCCCCSC(=NC)NC
active: [1]; [7] 99% | [1]; [8] 99% | [1]; at 50.0 µM 99.5% | [2]; [7] 99% | [2]; [8] 99% | [2]; at 50.0 µM 99.8% | [4]; [7] 99% | [4]; [8] 99% | [4]; at 50.0 µM 98.9% | [5]; [7] 99% | [5]; [8] 99% | [5]; at 50.0 µM 99.5% | [6]; [7] 98% | [6]; [8] 99% | [6]; at 50.0 µM 99.4%

CCCCNCCCCCCCCCCCl
active: [1]; [8] 98% | [1]; at 50.0 µM 99% | [2]; [8] 99% | [2]; at 50.0 µM 96.5% | [3]; [7] 79% | [3]; [8] 99% | [3]; at 50.0 µM 98.8% | [5]; [8] 99% | [5]; at 50.0 µM 97.2% | [6]; [7] 84% | [6]; [8] 99% | [6]; at 50.0 µM 98%
inactive: [1]; [7] 47% | [2]; [7] 65% | [5]; [7] 56%

COc1cc(/C=C/C(C)=O)ccc1O
inactive: [1]; at 50.0 µM 18.1% and 35.2% and 5.45% | [2]; at 50.0 µM -10.4% and 9.95% and -15.9% | [3]; at 50.0 µM -6.5% and 21.9% and -16.1% | [4]; at 50.0 µM -17.4% and -22.3% and -1.45% | [5]; at 50.0 µM 1.7% and 3.35% and 4.4% | [6]; at 50.0 µM -4.85% and 23.2% and -20.9%

Cn1cc(/C=C/[N+](=O)[O-])c2ccc(OCc3ccccc3)cc21
inactive: [1]; [7] 2% | [1]; [8] -6% | [1]; at 50.0 µM 4.75% | [2]; [7] -3% | [2]; [8] -7% | [2]; at 50.0 µM 37% | [3]; [7] 4% | [3]; [8] 4% | [3]; at 50.0 µM 10.2% | [5]; [7] 14% | [5]; [8] 34% | [6]; [7] 3% | [6]; [8] 11% | [6]; at 50.0 µM 16.9%
active: [5]; at 50.0 µM 76.3%

Nc1ccc(Cc2ccc(Cl)cc2)cc1
active: [1]; [8] 93% | [1]; at 50.0 µM 99.2% | [2]; [8] 96% | [2]; at 50.0 µM 99% | [4]; [8] 94% | [4]; at 50.0 µM 97.9% | [5]; [8] 95% | [5]; at 50.0 µM 98.8% | [6]; [8] 95% | [6]; at 50.0 µM 99.2%
inactive: [1]; [7] -156% | [2]; [7] -51% | [4]; [7] -60% | [5]; [7] -66% | [6]; [7] -129%

O=C(O)C1C2CC3C(OC(=O)C31)C2Br (stereo not drawn)
inactive: [1]; at 50.0 µM 11.9% and 4.1% and 9.9% | [2]; at 50.0 µM 2.75% and 16.8% and -4.3% | [3]; at 50.0 µM -22.2% and 2.5% and 6.9% | [4]; at 50.0 µM -24.1% and -98.7% and -25.1% | [5]; at 50.0 µM -47.9% and 10.9% and 11.8% | [6]; at 50.0 µM 11.2% and 18.6% and 32%

C[n+]1c(/C=C/c2ccc([N+](=O)[O-])cc2)ccc2ccccc21
inactive: [1]; [7] 6% | [1]; at 50.0 µM 42% | [2]; [7] -2% | [2]; at 50.0 µM 60.8% | [3]; [7] 2% | [3]; at 50.0 µM 69.7% | [5]; [7] -2% | [5]; at 50.0 µM 11.7% | [6]; [7] 16%
active: [1]; [8] 85% | [2]; [8] 89% | [3]; [8] 77% | [5]; [8] 92% | [6]; [8] 92% | [6]; at 50.0 µM 80.2%

Cc1ccc2c(c1)[n+]([O-])c(N)c(C#N)[n+]2[O-]
inactive: [1]; [7] 0% | [1]; at 50.0 µM 68.5% | [2]; [7] -22% | [2]; at 50.0 µM 25.8% | [4]; [7] -26% | [4]; at 50.0 µM 15.8% | [5]; [7] -31% | [5]; at 50.0 µM 29.4% | [6]; [7] -48% | [6]; at 50.0 µM 62.4%
active: [1]; [8] 97% | [2]; [8] 98% | [4]; [8] 98% | [5]; [8] 97% | [6]; [8] 96%

O=[N+]([O-])c1ccc(-n2ncc3cccnc32)c([N+](=O)[O-])c1
inactive: [1]; [7] 1% | [2]; [7] -12% | [3]; [7] 2% | [5]; [7] 33% | [6]; [7] 26%
active: [1]; [8] 99% | [1]; at 50.0 µM 99% | [2]; [8] 99% | [2]; at 50.0 µM 93.6% | [3]; [8] 100% | [3]; at 50.0 µM 99.3% | [5]; [8] 99% | [5]; at 50.0 µM 92% | [6]; [8] 100% | [6]; at 50.0 µM 99.5%

CCCCCCCCCCCCCCCCCC(=O)OCC(O)COC(=O)CCCCCCCCCCCCCCCCC
inactive: [1]; [7] -2% | [1]; [8] -5% | [1]; at 50.0 µM -7.45% | [2]; [7] 1% | [2]; [8] -3% | [2]; at 50.0 µM 15.6% | [3]; [7] -3% | [3]; [8] -21% | [3]; at 50.0 µM -8.65% | [5]; [7] 4% | [5]; [8] 0% | [5]; at 50.0 µM 45.5% | [6]; [7] 2% | [6]; [8] -1% | [6]; at 50.0 µM 2.55%

CN(C)CCCNc1ccc(O)c2sc3ccccc3c(=O)c12
inactive: [1]; [7] 4% | [1]; [8] 14% | [1]; at 50.0 µM 69.7% | [2]; [7] -5% | [2]; [8] 33% | [2]; at 50.0 µM 34.6% | [3]; [7] -5% | [3]; [8] 20% | [3]; at 50.0 µM 63.6% | [4]; [7] -3% | [4]; [8] -11% | [4]; at 50.0 µM 15.6% | [6]; [7] 0% | [6]; [8] 23%
active: [6]; at 50.0 µM 72%

Reference: PubChem BioAssay (NCI)
